Test results taken from the supplement of paper PMC13380429.

Tested on: Vero E6 infected with SARS-CoV-2
Assay: inhibition of SARS-CoV-2 cytopathic effect; higher = more antiviral protection, active = above 15
Details: 48 h

Measured: inhibition of SARS-CoV-2 cytopathic effect

Cn1ccnc1S [methimazole]
inactive: 1 nM 0.07% | 8.33 nM 2.09% | 100 nM 0.26% | 833.33 nM 0.56% | 10000 nM 0.22%

CC(=O)[C@]1(O)Cc2c(O)c3c(c(O)c2[C@@H](O[C@H]2C[C@H](N)[C@H](O)[C@H](C)O2)C1)C(=O)c1ccccc1C3=O [idarubicin]
inactive: 1 nM -0.73% | 8.33 nM 1.96% | 100 nM -0.94% | 833.33 nM -13.1% | 10000 nM -6.65%

Cc1cccc(C)c1NC(=O)[C@@H](C)N [tocainide]
inactive: 1 nM 1.21% | 8.33 nM 0.17% | 100 nM -6.26% | 833.33 nM 1.04% | 10000 nM -4.59%

CC(CCc1ccccc1)NC(C)C(O)c1ccc(O)cc1 (stereo not given) [buphenine]
inactive: 1 nM 1.42% | 8.33 nM 1.45% | 100 nM -1.15% | 833.33 nM -0.63% | 10000 nM -2.78%

N#Cc1ccc(Cn2cncc2CN2CCN(c3cccc(Cl)c3)C(=O)C2)cc1
inactive: 1 nM 3.21% | 8.33 nM 3.01% | 100 nM 0.11% | 833.33 nM -2.48% | 10000 nM -1.12%
